The text below walks through data of PubChem BioAssay AID1852 (Sanford-Burnham Center for Chemical Genomics, 2009).

The inhibition is the relative decrease from the control value, in per cent.

SMILES strings stand for the structures. Among all 2,500 compounds or so, about 1,100 (44%) were called active. The set was probably picked from earlier hits. Some of the results follow. Unmarked numbers belong to inactive results.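 How the source made its calls: active means inhibition above 50% at 4 µM in the single-point screen; inactive means inhibition of 50% or less.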

The assay is described as follows: TNF-a-driven NF-kB reporter inhibitors, primary screen, selectivity assay for NOD1/NOD2 signaling inhibitor project, cell-based, HEK293T NF-kB-Luc, luminescence (AID 1852). The conditions noted are these: TNF-a induced, 14 h, at 4 µM, active compounds read high.
Take `COc1ccc(-c2cc(C)no2)cc1S(=O)(=O)N1CCN(c2ccccc2F)CC1`: the inhibition is 49.7%. Then `C/C(=N\Nc1ncnc2sc(C)c(C)c12)c1ccccn1`, with 103% (active); and `O=C(Nc1ccc(Cl)cn1)c1ccc(Br)c(S(=O)(=O)N2CCCCC2)c1`, with 39.5%. Consider `O=S(=O)(c1ccc(Cl)cc1)c1snnc1-c1ccccc1`, for which the inhibition was 44.1%. For `Cc1nn(-c2ccccc2)c(Cl)c1CN(C(=O)CCl)c1ccc(Cl)cc1` the value was 105% (active). For the molecule `Cc1ccc(S(=O)(=O)Nc2nc3ccccc3nc2Nc2cccc(S(=O)(=O)N3CCCC3)c2)cc1`, the inhibition was 71% (active).

`Cn1c(=O)[nH]c(=O)c2c1nc([N+](=O)[O-])n2Cc1ccccc1`: the inhibition is 104% (active).

For the molecule `CC(C)(C)C1CCC2(CC1)C(C#N)=C(SCC(=O)Nc1ccccc1)NC(=O)C2C#N` (stereo not given), the inhibition is 79% (active).

Take `CSc1ccccc1OCc1cc(C(=O)N2CCC(c3ccncc3)CC2)no1`: the inhibition was 29.9%. Then `COc1ccccc1N1CCN(c2ncc(C(=O)N3CCN(c4cccc(Cl)c4)CC3)c3ccccc23)CC1`, with 21.9%. For `O=c1cc(-c2ccccc2Cl)oc2c([N+](=O)[O-])c(O)cc(O)c12` the value was 105% (active); for `COC(=O)c1ccc(NC(=O)c2ccccc2NS(=O)(=O)c2ccccc2)cc1`, 32.6%.

With `COc1ccc(-c2nc(CN3CCN(c4ncnc5ccccc45)CC3)c(C)o2)c(OC)c1`, the inhibition was 23.9%. For `O=c1c2cc(Br)ccc2nc(-c2cccc(C(F)(F)F)c2)n1O` the value was 65% (active); for `O=C(CCl)Nc1cn(-c2ccccc2)nc1-c1ccc(F)cc1`, -16.2%. For the molecule `COc1ccc2c(c1OC)C(=O)OC2Nc1nc(-c2ccccc2)cs1` (stereo not given), the inhibition is 62.2% (active).

In the case of `COc1ccc(Cl)cc1NC(=O)CSc1nnc(Cc2cccn2C)n1-c1ccc(F)cc1`, the inhibition was 35.1%. For `Cn1c(=O)c(C#N)c(-c2ccc(F)cc2)c2cc(C(=O)c3cc(Cl)cc(Cl)c3O)cnc21` the value was 95.8% (active); for `Cc1ccccc1-n1cnc2c(sc3nc(N4CCOCC4)c4c(c32)CCCC4)c1=O`, 18.7%. As to `C/C(=N\NC(=O)c1ccc2c(c1)OCCO2)c1ccccc1`, the inhibition is 14%.

On to `COc1cc(-c2cc(C(=O)Nc3ccc(N4CCOCC4)cc3)c3ccccc3n2)cc(OC)c1OC`, for which the inhibition was 21.8%.

`O=C(N/N=C/c1ccc([N+](=O)[O-])s1)c1ccccc1Br`: the inhibition is 50.8% (active). Then `CCCCN(CC)c1nc(-c2ccncc2)nc2ccccc12`, with 34.7%. As for `COc1cccc(/C=N/NC(=O)CNC(=O)/C=C\c2ccccc2)c1O`, the inhibition was 82.6% (active). Then `Cc1cc(C(=O)CCl)c(C)n1-c1cccc(S(=O)(=O)N2CCOCC2)c1`, with 52.4% (active); and `Cc1c(C(=O)OCC(=O)c2c(N)n(CC(C)C)c(=O)n(C)c2=O)oc2ccccc12`, with 26.4%; and `Cc1ccc(-n2c(C)c([N+](=O)[O-])c3ccc(O)c(CN(C)C)c32)cc1`, with 66.1% (active). Then `CCCCCCCCCn1c2c(c(=N)c3c1CCC3)CCCC2`, with 91.2% (active). As for `O=C(CN1C(=O)c2cccnc2Oc2ccc(Cl)cc21)NC1CCCCCC1`, the inhibition is 25.9%. For `NC(=O)c1sc2nc3c(c(-c4cccs4)c2c1N)CCCCC3` the value was 90% (active). Then `Cn1c(=O)c([N+](=O)[O-])c(N2CCN(Cc3ccc4c(c3)OCO4)CC2)c2ccccc21`, with 18.3%. Take `COc1ccc(NC(=O)COC(=O)/C=C/C(=O)OCC(=O)Nc2ccc(OC)c(Cl)c2)cc1Cl`: the inhibition was 17.7%. For `O=C(Nc1nc2ccccc2n1CCOc1ccc(Cl)cc1)c1ccco1` the value was 102% (active). For `COc1ccc(NS(=O)(=O)c2ccc3oc(SC(C)C(N)=O)nc3c2)cc1` (stereo not given) the value was 2.2%; for `Cc1sc(NC(=O)CSc2ncn(-c3ccccc3)n2)nc1-c1ccccc1`, 33.1%.

Take `CCn1nc([N+](=O)[O-])c(C(C#N)c2nc3cc(C(F)(F)F)ccc3s2)c(Cl)c1=O` (stereo not given): the inhibition was 34.1%. Regarding `O=C(NC1CCCC1)c1sc(=S)n2c1[nH]c(=O)c1ccccc12`, the inhibition is 72.6% (active). For `O=C(CCl)Nc1ccccc1C(=O)Nc1ccc2c(c1)OCO2`, the inhibition was 10.4%.

As for `Cc1ccccc1Oc1cc(-n2ncc(Cl)c(Cl)c2=O)ncn1`, the inhibition is 103% (active). For `Cc1ccc(-c2nnc(SCC(=O)Nc3ccccc3F)o2)cc1` the value was 37.8%; for `O=S(=O)(Nc1ccc(O)c2ccccc12)c1ccc(Br)cc1`, 101% (active). Take `CCN1CCN(Cc2ccc(NC(=O)c3ccc(C)c(NC(=O)C(=O)c4c[nH]c5ccccc45)c3)cc2C(F)(F)F)CC1`: the inhibition was 26.4%. For `CCN(CC)c1ccc(/C=C/c2cccc[n+]2C)c(OC)c1` the value was 66.8% (active); for `c1ccc2c(c1)oc1c(Nc3ccc(CN4CCOCC4)cc3)ncnc12`, 4.6%; for `CCCN(CCC)S(=O)(=O)c1ccc(C(=O)Nc2nnc(-c3cc(OC)cc(OC)c3)o2)cc1`, 68.9% (active). Then `O=C(N/N=C/c1cc(Br)c(Br)s1)c1ccncc1`, with 2.7%; and `CC(C)(C)OC(=O)N1Cc2ccccc2C[C@H]1C(=O)NCC(=O)NC1CCCC1`, with 11%; and `CC(C)CC(=O)/C=C/n1c(=S)oc2ccccc21`, with 76.6% (active).

Consider `CCCCN(CC)S(=O)(=O)c1ccc(C(=O)Nc2nnc(-c3ccccc3Cl)o2)cc1`, for which the inhibition is 59.6% (active). Then `Clc1ccc(CSc2nnc(-c3ccncc3)o2)cc1`, with 60.2% (active); and `O=C(/C=C/c1cccs1)Nc1sc2c(c1C(=O)O)CCCC2`, with 17.8%; and `Cc1ccc(C(=O)OCn2ncc(Cl)c(Cl)c2=O)cc1`, with 88.1% (active). Then `COc1cc(NC(=O)c2cc3ccccc3cc2O)c(OC)cc1Cl`, with 47.5%; and `COc1ccccc1-c1nc(C#N)c(N2CCN(c3cccc(Cl)c3)CC2)o1`, with -20.8%; and `CCN1CCN(S(=O)(=O)c2c(C)cc(C)cc2C)CC1`, with 54.2% (active). As to `Cc1nc([N+](=O)[O-])c(Sc2nc3ccc([N+](=O)[O-])cc3[nH]2)n1Cc1ccccc1`, the inhibition was 38%. For `CC1(C)CC(N2CCCC2)=CC(=[N+]2CCCCCC2)C1`, the inhibition was 34%. Then `COc1cccc(NS(=O)(=O)c2ccc(Br)s2)c1`, with -23.8%; and `COc1cccc2sc(Nc3nc(-c4ccccn4)cs3)nc12`, with 102% (active). For `O=C(/C(=C/c1ccc(Cl)cc1)c1nc2ccccc2[nH]1)c1cccs1` the value was 106% (active); for `Cc1ccc(NC(=O)Cc2ncc(C(F)(F)F)cc2Cl)cc1Cl`, -15.6%; for `Cc1ccccc1CN1CCc2c(OCC(=O)N3CCCc4ccccc43)cccc2C1=O`, 48.2%. Then `Cc1c(C)n(Cc2ccccc2)c2ncnc(Cl)c12`, with 42.6%; and `Oc1c(CN2CCN(c3ccccc3)CC2)cc(Br)c2cccnc12`, with 15.7%.

Take `CC(Nc1ncnc2ccccc12)c1ccccc1` (stereo not given): the inhibition was 83.3% (active). For `COc1ccc(C(=O)Nc2nnc(S(=O)(=O)N(C)Cc3ccc(F)cc3)s2)cc1OC` the value was -1%; for `N=C1SC(c2ccccc2)C(=O)N1c1ncc(Cc2ccccc2Cl)s1` (stereo not given), 106% (active); for `CCc1ccc(CN(C)C(=O)CCc2nc3ccccc3n(-c3ccc(OC)cc3)c2=O)cc1`, 41.1%. For `COc1ccc(CCNc2ncnc3sccc23)cc1OC` the value was 60.1% (active); for `O=C(N/N=C/c1ccccn1)c1sc2ccccc2c1Cl`, 85.8% (active); for `O=[N+]([O-])c1ccc(Oc2cccc(F)c2)c2ccncc12`, 42.3%. For `N#Cc1ccc(NC(=O)Nc2ccc(Cl)cc2)cc1` the value was 22.5%.

As for `CCOc1cc(S(=O)(=O)NCc2ccncc2)ccc1Cl`, the inhibition is 48.8%. As to `COc1ccc(CCNC(=S)NC2CCN(Cc3ccccc3)CC2)cc1OC`, the inhibition was 43.5%. Then `Cc1ccc2c(C(=O)CCl)c(C)[nH]c2c1`, with 83.2% (active); and `COc1cccc(C(NC(C)=O)c2ccc3cccnc3c2O)c1` (stereo not given), with 57.3% (active); and `CN(C)S(=O)(=O)Oc1ccc(C(=O)Nc2cccc(C(F)(F)F)c2)cc1`, with 36.5%. Then `CCOc1cccc(/C=C/c2ccc3cccc(O)c3n2)c1O`, with 4.2%. On to `C=CCSc1nsc(NC(=O)Nc2cccc(C(C)=O)c2)n1`, for which the inhibition was 85.2% (active). On to `CC(=O)NCCC(=O)N1CCc2c([nH]c3ccccc23)C1c1cccc(Cl)c1` (stereo not given), for which the inhibition was 6.2%. For `CC(=O)c1c(C)[nH]c(C(=O)Nc2nc(-c3ccccc3)c(C)s2)c1C` the value was -37.3%; for `CC[n+]1cc(C)ccc1/C=C/c1ccc(N(C)C)cc1`, 57.1% (active); for `CC(=O)c1ccc(N2CCN(C(=S)Nc3ccc(Oc4ccccc4)cc3)CC2)cc1`, 41.5%.

Take `CC1Cc2cc(-c3csc(NC(=O)Cc4cccs4)n3)ccc2N1S(C)(=O)=O` (stereo not given): the inhibition is 60.6% (active).

As for `Cn1c(SCC(=O)N2CCCc3ccccc32)nc2ccccc2c1=O`, the inhibition was 43.4%. Then `COc1ccccc1NS(=O)(=O)c1cccc(NC(=O)Nc2ccc(Cl)cc2)c1`, with 46.4%. For `CCOC(=O)C1CCN(S(=O)(=O)c2ccc3c(c2)N(C(C)=O)CC(C)S3)CC1` (stereo not given) the value was 5.4%; for `COCCn1c(=S)[nH]c2cc(C(=O)N3CCCC(C)C3)ccc2c1=O` (stereo not given), 94.8% (active); for `C=C(C(=O)c1ccccc1)C(CC(=O)c1ccccc1)c1ccccc1` (stereo not given), -23.3%. For `CC(=O)NC(c1ccc2ccccc2c1)c1ccc2cccnc2c1O` (stereo not given) the value was 75.2% (active).
